Experimental findings from PubChem BioAssay are described below.

Assay [1] in a line: inhibitors of TNFa-induced NFkB p65 translocation, primary screen, imaging, HUVEC, MLSMR starter and 10KST1 sets (AID 438;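 active = inhibition above 20% together with a positive visual image hit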;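 note: compound added about 3h40 before a 20 min TNFalpha stimulation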;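 for inhibition: signal is the nuclear over cytoplasmic p65 intensity ratio per well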). As to conditions: HUVEC TNFa-induced p65 nuclear translocation; cell count: measured here: nuclei count (cytotoxicity indicator), at 2.08 µM; inhibition: at 2 µM, stronger effect = higher value, 0% TNFa-plus-vehicle, 100% no-TNFa wells.
A short description of assay [2]: inhibitors of E-selectin induction by TNFa, primary screen, imaging, HUVEC, immunofluorescence, MLSMR starter and 10KST1 sets (AID 487;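 active = visually confirmed hit in the image check and inhibition above 20%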;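 for inhibition: signal is fraction of cell area covered by stained E-selectin grains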;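 for nuclei count: 100% = median nuclei count of all wells on the same plate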). The note with it: HUVEC TNFalpha-induced E-selectin immunofluorescence imaging, at 2 µM; inhibition: stronger effect = higher value; nuclei count: measured here: cell number, toxicity.
Assay [3] is described as follows: DUSP6 inhibitors restoring Erk phosphorylation by chemical complementation, primary imaging in DUSP6-transfected HeLa (AID 609;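 active = compounds giving at least 50% inhibition in the cell-based MKP-3 phosphatase rescue imaging test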;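 for inhibition: phospho-Erk level distribution per well compared with pooled transfected vehicle control wells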). As to conditions: HeLa MKP-3 transfected, phospho-Erk imaging KS statistic, at 10 µM, cells stimulated with TPA for 15 min.
The target of assay [4] is Dual specificity protein phosphatase 6 (Homo sapiens) (UniProt Q16828). The description is as above. As to conditions: HeLa MKP-3 transfected, phospho-Erk imaging KS statistic; at 10 µM; stronger effect = higher value; cells stimulated with TPA for 15 min.
Chain of Dual specificity protein phosphatase 6 (Homo sapiens) (Q16828 whole entry, looked up): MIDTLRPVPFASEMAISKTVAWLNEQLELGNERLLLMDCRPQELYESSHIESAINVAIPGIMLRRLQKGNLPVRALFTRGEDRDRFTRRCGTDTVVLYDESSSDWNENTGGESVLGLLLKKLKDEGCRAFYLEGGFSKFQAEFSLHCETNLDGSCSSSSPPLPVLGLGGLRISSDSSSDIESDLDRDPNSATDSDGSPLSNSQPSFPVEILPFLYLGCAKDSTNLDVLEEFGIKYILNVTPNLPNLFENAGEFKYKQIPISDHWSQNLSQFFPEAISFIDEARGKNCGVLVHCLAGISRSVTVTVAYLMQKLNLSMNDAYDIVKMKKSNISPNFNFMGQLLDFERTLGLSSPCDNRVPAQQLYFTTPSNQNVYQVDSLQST
Assay [5] has as its target Voltage-gated potassium channel subunit beta-2 (Rattus norvegicus) (UniProt P62483). Nature of the assay: KvBeta enzyme negative modulators, primary screen, biochemical, NADPH fluorescence (AID 622;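 active = fluorescence slope higher than the sample average by over 3 SD, cut at about -0.22 in these data, passing the limit was not always enough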;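 note: slope of raw intensity against log time taken from 70 to 1610 s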). The note with it: recombinant KvBeta, 4-cyanobenzaldehyde reduction, at 10 µM, stronger effect = higher value.
Assay [6] shares this target. Put plainly: KvBeta positive modulators, primary screen, biochemical, NADPH fluorescence (AID 623).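 Note: fluorescence intensity change per second fitted from 20 to 320 s.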 As to conditions: Recombinant KvBeta, NADPH fluorescence decrease slope, 10 min; at 10 µM; stronger effect = lower value.
Assay [7] has as its target Alpha-2C adrenergic receptor (Homo sapiens) (UniProt P18825). Put plainly: modulators of alpha2C/GIRK thallium flux, primary screen, cell-based, HEK293 alpha2C/GIRK1/2 (AID 624;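 active = fluorescence slope after compound addition differing from the mean of all screened samples at 99.7% confidence, in either direction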;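 note: slope of fluorescence ratio to pre-addition baseline per second over 15 to 24 s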). The note with it: thallium flux BTC fluorescence, at 10 µM, actives lie on both sides.
The nature of assay [8]: inhibitors of larval lipid processing in zebrafish, primary screen, whole organism, PED6 fluorescence, gall bladder and intestine (AID 686;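 active = a full or partial loss of lipid-probe fluorescence in the fish gall bladder, intestine or both, judged by eye; inactive = no fluorescence loss, or compound toxic to the fish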;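 note: larvae 5 to 7 days old with five fish per well; signal comes from phospholipase A2 cleavage of quenched PED6 carried via bile; overnight exposure to compound and PED6 before scoring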). As to conditions: Zebrafish larvae PED6 lipid processing, fluorescence scoring; screened at 20 µM (by protocol).
The nature of assay [9]: inhibitors of Chlamydomonas gravitaxis, primary screen, whole organism, Chlamydomonas reinhardtii, WT vs cilia-less mutant, absorbance, 96-well (AID 463189;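 active = inhibition at or above 50% relative to wild type and mutant plate controls; inactive = inhibition below 50%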;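 note: 0% = wild type cc124 cells in DMSO and 100% = ciliumless bld1 mutant cells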). As to conditions: OD600 absorbance, 2 days, at 10 µM, stronger effect = higher value.
In assay [10] the target is Muscarinic acetylcholine receptor M4 (Homo sapiens) (UniProt P08173). Nature of the assay: compounds altering M4/GIRK thallium flux, either direction, primary screen, M4 allosteric agonist project, cell-based, HEK293 M4/GIRK, BTC-AM (AID 625;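 active = fluorescence slope after compound addition differing from the mean of all tested samples at 99.7% confidence, mostly higher but some lower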;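 note: thallium influx through GIRK channels coupled to M4 in HEK293 cells with BTC-AM dye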). As to conditions: at 10 µM, actives lie on both sides.
Chain of Muscarinic acetylcholine receptor M4 (Homo sapiens) (P08173 whole entry, looked up): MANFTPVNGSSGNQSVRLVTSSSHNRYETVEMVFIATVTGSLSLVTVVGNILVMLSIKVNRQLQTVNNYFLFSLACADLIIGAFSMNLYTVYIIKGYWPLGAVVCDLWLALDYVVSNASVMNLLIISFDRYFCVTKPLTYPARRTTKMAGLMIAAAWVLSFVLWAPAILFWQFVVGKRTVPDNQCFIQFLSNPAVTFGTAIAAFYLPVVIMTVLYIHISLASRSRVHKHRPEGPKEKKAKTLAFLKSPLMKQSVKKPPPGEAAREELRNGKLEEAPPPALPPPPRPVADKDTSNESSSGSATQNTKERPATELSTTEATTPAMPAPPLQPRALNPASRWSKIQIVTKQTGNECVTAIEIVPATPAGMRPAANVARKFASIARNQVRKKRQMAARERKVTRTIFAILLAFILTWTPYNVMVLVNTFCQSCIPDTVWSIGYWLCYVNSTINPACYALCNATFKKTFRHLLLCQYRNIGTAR
Setting [11] is: measured here: cell density z-score.
Setting [12] is: measured here: nuclear c-Myc green intensity z-score.
[13] abbreviates: measured here: nuclear pErk red intensity z-score, stronger effect = higher value.

SMILES strings stand for the structures. Calls of active or inactive are those of the source.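 Rule for the calls, unless noted: active = NADPH fluorescence slope more negative than the mean of all samples by about 3 SD, 99.7% confidence; inactive = the rest.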

As usually defined, the inhibition is the change of the read-out against control, counted positive when it falls.

Chain of Alpha-2C adrenergic receptor (Homo sapiens) (P18825 whole entry, looked up): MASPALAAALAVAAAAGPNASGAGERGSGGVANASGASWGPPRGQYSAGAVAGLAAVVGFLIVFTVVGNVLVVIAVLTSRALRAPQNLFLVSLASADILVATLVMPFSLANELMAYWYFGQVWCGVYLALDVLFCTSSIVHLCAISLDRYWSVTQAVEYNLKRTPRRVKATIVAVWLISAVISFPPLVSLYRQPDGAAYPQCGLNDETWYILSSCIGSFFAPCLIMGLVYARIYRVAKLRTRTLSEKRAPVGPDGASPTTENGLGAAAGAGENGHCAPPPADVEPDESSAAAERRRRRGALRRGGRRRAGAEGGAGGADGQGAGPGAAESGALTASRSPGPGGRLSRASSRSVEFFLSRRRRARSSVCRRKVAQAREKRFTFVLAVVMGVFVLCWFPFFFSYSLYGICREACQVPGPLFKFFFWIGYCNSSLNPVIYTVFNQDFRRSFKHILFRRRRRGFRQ
Chain of Voltage-gated potassium channel subunit beta-2 (Rattus norvegicus) (P62483 whole entry, looked up): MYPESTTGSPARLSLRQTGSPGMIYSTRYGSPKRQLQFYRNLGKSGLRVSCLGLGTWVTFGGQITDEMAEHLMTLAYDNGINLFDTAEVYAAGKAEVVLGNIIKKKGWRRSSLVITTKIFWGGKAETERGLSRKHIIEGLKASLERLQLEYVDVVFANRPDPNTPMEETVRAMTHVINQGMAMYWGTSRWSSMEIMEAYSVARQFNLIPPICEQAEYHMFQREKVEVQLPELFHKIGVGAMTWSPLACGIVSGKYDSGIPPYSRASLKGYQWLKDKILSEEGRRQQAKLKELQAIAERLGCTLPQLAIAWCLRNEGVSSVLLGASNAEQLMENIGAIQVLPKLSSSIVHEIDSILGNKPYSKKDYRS

Consider `CC1(C)Cc2c(C#N)c(N3CCOCC3)nc(-c3ccccc3)c2CO1`, for which the cell count in [1] came to 600. Besides, the inhibition is -14.3% (inactive) in [1], -25.8% (inactive) in assay [2], 3.66% (inactive) in [4] and -17.1% (inactive) in [9]. In assay [2], this compound displayed a nuclei count of 109%. Further, the values for the z-score in assay [3] (setting [11]), in assay [3] (setting [12]) and in assay [3] (setting [13]) were -0.0371, -0.989 and 0.333, respectively. Also, in assay [5], the fluorescence slope is -0.424 (inactive). Also, the NADPH fluorescence slope in [6] is -7.6e-05 (inactive). In [7], the slope was 0.0042 (inactive). Further, the call in [8] was inactive.
Take `Cc1nn(C)cc1CNC(=O)c1ccc(Br)o1`: in assay [1], the cell count is 507. In addition, the inhibition in assay [1] is -14.6% (inactive); in [2], -66.6% (inactive); in [4], 10.1% (inactive); in [9] it was 0.36% (inactive). The compound also displayed a nuclei count in [2] of 111%. The values for the z-score in assay [3] (setting [11]), in assay [3] (setting [12]) and in assay [3] (setting [13]) were 0.29, 0.777 and -0.409, respectively. For the same compound, the fluorescence slope in assay [5] was -0.444 (inactive). Also, the NADPH fluorescence slope in [6] is -3.5e-08 (inactive). For the same compound, in [7], the slope was 0.00689 (inactive). The outcome in assay [8] was inactive.
`CC(=O)c1c(C(C)=O)c(C)n(NC(=O)c2ccncc2)c1C`: the cell count in assay [1] amounted to 557. The inhibition in [1] is 1.2% (inactive); in [2], -2.4% (inactive); in [4], 5.26% (inactive); in assay [9] it was 8.61% (inactive). In addition, the nuclei count in assay [2] stood at 133%. Also, the z-score was 1.16 in assay [3] (setting [11]), -1.48 in [3] (setting [12]) and 0.477 in [3] (setting [13]). Also, in assay [5], the fluorescence slope is -0.305 (inactive). In addition, the NADPH fluorescence slope in assay [6] was 7.7e-06 (inactive). The slope in assay [7] was 0.00487 (inactive). Further, the call in [8] was inactive.
Take `COCc1cc(C)nc(N)c1C#N`: in assay [1], the cell count came out at 606. The inhibition in assay [1] was 5.8% (inactive); in assay [2], -20.1% (inactive); in [4] it was 16.1% (inactive); in assay [9] it was -2% (inactive). This compound came in with a nuclei count in [2] of 136%. The z-score in assay [3] (setting [11]) is 0.714; in assay [3] (setting [12]), -1.4; in assay [3] (setting [13]), 1.43. In addition, in assay [5], the fluorescence slope is -0.219 (inactive). Also, the NADPH fluorescence slope in assay [6] was 9.7e-06 (inactive). Besides, the slope in assay [7] was 0.00554 (inactive). Further, in assay [8], the outcome was inactive.
Turning to `COC(=O)C1C(=O)CC(C)(O)C(C(=O)OC)C1c1ccccc1F` (stereo unspecified), the cell count in assay [1] turned out to be 586. For the same compound, the inhibition is -1.8% (inactive) in assay [1], -42.2% (inactive) in [2], 7.83% (inactive) in [4] and -7% (inactive) in assay [9]. For the same compound, the nuclei count in assay [2] was 178%. For the same compound, the z-score in assay [3] (setting [11]) is -1.74; in assay [3] (setting [12]), -0.438; in assay [3] (setting [13]), 1.61. Besides, the fluorescence slope in assay [5] is -0.345 (inactive). Moreover, the NADPH fluorescence slope in [6] was -3.4e-05 (inactive). Besides, the slope in assay [7] was 0.00488 (inactive). In [8], the outcome was inactive.
As to `COc1ccc2c(c1OC)C(=O)N1c3ccccc3C(=O)N(c3ccc(F)cc3)C21` (stereo unspecified), the cell count in assay [1] is 409. The inhibition is -15.5% (inactive) in assay [1], -44.4% (inactive) in assay [2], -1.12% (inactive) in assay [4] and 6.22% (inactive) in [9]. This compound also showed a nuclei count in assay [2] of 103%. Further, the z-score in [3] (setting [11]) was -0.0624; in assay [3] (setting [12]), -0.142; in [3] (setting [13]) it was 0.819. For the same compound, in assay [5], the fluorescence slope was -0.305 (inactive). The NADPH fluorescence slope in assay [6] was -2.1e-05 (inactive). In assay [7], the slope is 0.00563 (inactive). In assay [8], the call was inactive.
For `CSc1nc2sc3c(c2c(=O)n1C1CCCCC1)CCN(C)C3`, the cell count in assay [1] stood at 563. In addition, the inhibition was 1.3% (inactive) in assay [1], -69.6% (inactive) in assay [2], 9.82% (inactive) in [4] and -15.6% (inactive) in [9]. The nuclei count in assay [2] came out at 107%. Also, the z-score is 0.231 in assay [3] (setting [11]), 0.631 in [3] (setting [12]) and -1.25 in assay [3] (setting [13]). Further, in assay [5], the fluorescence slope is -0.375 (inactive). For the same compound, in assay [6], the NADPH fluorescence slope was -2.1e-06 (inactive). Besides, the slope in [7] is 0.00516 (inactive). For the same compound, the compound was classed as inactive in [8].
`CCCCNC(=O)N(C)c1nncnc1C(=O)NC`: the cell count in assay [1] stood at 491. For the same compound, the inhibition is -10.8% (inactive) in [1], -190% (inactive) in assay [2], -7.28% (inactive) in [4] and -1.96% (inactive) in [9]. Further, the nuclei count in assay [2] is 191%. The z-score is 0.256 in assay [3] (setting [11]), -0.788 in [3] (setting [12]) and 0.32 in [3] (setting [13]). The fluorescence slope in assay [5] is -0.37 (inactive). In addition, the NADPH fluorescence slope in assay [6] is -2.2e-05 (inactive). For the same compound, the slope in assay [7] was 0.00552 (inactive). The call in [8] was inactive.
Turning to `CCOc1ccc(C2=Nn3c(nnc3-c3cccnc3)SC2)cc1`, the cell count in assay [1] stood at 732. Also, the inhibition in assay [1] is 1.2% (inactive); in assay [2] it was -49.1% (inactive); in [4], -9.66% (inactive); in assay [9], 8.58% (inactive). This compound also gave a nuclei count in [2] of 186%. For the same compound, the z-score in assay [3] (setting [11]) was -0.574; in assay [3] (setting [12]) it was 2.33; in [3] (setting [13]), 0.047. Also, the fluorescence slope in assay [5] is -0.414 (inactive). Moreover, in assay [6], the NADPH fluorescence slope is -0.000128 (inactive). The slope in [7] was 0.00953 (inactive). Also, the result in assay [8] was inactive.
As to `COC(=O)C(NC(C)=O)(Nc1nc2c(s1)CCCC2)C(F)(F)F` (stereo unspecified), the cell count in assay [1] worked out at 370. Besides, the inhibition in [1] is -7.5% (inactive); in assay [2], -63.7% (inactive); in assay [4], 5.42% (inactive); in assay [9], -6.09% (inactive). In addition, in assay [2], the nuclei count turned out to be 193%. Moreover, the z-score in assay [3] (setting [11]) is 1.49; in [3] (setting [12]), 0.382; in [3] (setting [13]), -1.06. Moreover, the fluorescence slope was -0.414 (inactive) in assay [5] and 0.00554 (inactive) in [10]. In addition, the NADPH fluorescence slope in assay [6] is -0.000114 (inactive). The compound was classed as inactive in assay [8].
On to `CCC(NC(=O)Nc1ccc(O)cc1)(C(F)(F)F)C(F)(F)F`, for which the cell count in assay [1] turned out to be 709. Besides, the inhibition in assay [1] was -9.4% (inactive); in [2] it was 18.3% (inactive); in [4] it was -3.95% (inactive); in assay [9] it was 2.89% (inactive). In assay [2], this compound showed a nuclei count of 156%. Further, the z-score in assay [3] (setting [11]) is -0.865; in assay [3] (setting [12]), 0.673; in assay [3] (setting [13]) it was 0.754. In addition, the fluorescence slope in assay [5] is -0.448 (inactive); in [10] it was 0.00524 (inactive). The NADPH fluorescence slope in assay [6] is -3.4e-05 (inactive). Besides, the compound was classed as inactive in [8].
`CCC(C(=O)Nc1ncn[nH]1)(C(F)(F)F)C(F)(F)F`: the cell count in [1] was determined as 692. Besides, the inhibition was 5.8% (inactive) in assay [1], -106% (inactive) in assay [2], 7.93% (inactive) in assay [4] and 27.8% (inactive) in assay [9]. The same compound gave a nuclei count in assay [2] of 171%. The results for the z-score in [3] (setting [11]), in assay [3] (setting [12]) and in assay [3] (setting [13]) were 0.655, 0.101 and -0.238, respectively. The fluorescence slope is -0.479 (inactive) in assay [5] and 0.0062 (inactive) in assay [10]. The NADPH fluorescence slope in assay [6] was -4.9e-05 (inactive). Further, in assay [8], the result was inactive.
